Assay results: ChEMBL document CHEMBL2218924, “A broad activity screen in support of a chemogenomic map for kinase signalling research and drug discovery” (Biochem J, 2013)

Tests used:
[1] = biological target: Vascular endothelial growth factor receptor 3 (Homo sapiens) (UniProt P35916); conditions: at 10 µM
[2] = biological target: Macrophage colony-stimulating factor 1 receptor (Homo sapiens) (UniProt P07333); conditions: at 1 µM
[3] = biological target: Macrophage colony-stimulating factor 1 receptor (Homo sapiens) (UniProt P07333); conditions: at 10 µM
[4] = biological target: Tyrosine-protein kinase Fyn (Homo sapiens) (UniProt P06241); conditions: at 1 µM
[5] = biological target: Tyrosine-protein kinase Fyn (Homo sapiens) (UniProt P06241); conditions: at 10 µM
[6] = biological target: T1, Mitogen-activated protein kinase kinase kinase kinase 2 (Homo sapiens) (UniProt Q12851); conditions: at 1 µM
T1 sequence (whole entry): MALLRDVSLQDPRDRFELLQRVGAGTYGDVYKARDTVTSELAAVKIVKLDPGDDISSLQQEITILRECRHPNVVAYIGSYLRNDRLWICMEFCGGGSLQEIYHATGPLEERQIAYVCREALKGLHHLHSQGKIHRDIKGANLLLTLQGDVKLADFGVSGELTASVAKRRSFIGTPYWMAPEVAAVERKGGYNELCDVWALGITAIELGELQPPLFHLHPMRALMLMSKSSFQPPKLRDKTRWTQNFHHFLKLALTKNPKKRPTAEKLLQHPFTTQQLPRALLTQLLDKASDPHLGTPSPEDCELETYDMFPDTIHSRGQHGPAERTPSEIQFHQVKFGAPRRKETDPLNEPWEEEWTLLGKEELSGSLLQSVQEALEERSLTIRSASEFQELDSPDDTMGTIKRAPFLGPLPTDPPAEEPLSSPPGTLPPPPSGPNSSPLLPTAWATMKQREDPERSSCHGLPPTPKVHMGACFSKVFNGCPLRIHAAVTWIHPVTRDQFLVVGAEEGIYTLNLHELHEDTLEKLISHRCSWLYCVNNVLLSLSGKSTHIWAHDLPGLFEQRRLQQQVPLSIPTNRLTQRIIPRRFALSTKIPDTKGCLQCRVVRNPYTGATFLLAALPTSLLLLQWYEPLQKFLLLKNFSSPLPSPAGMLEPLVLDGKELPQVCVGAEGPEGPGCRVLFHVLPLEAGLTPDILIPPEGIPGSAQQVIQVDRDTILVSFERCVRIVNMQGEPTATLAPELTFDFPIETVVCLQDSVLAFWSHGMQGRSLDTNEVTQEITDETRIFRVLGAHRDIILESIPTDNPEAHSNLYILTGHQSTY

[7] = biological target: T1, Mitogen-activated protein kinase kinase kinase kinase 2 (Homo sapiens); conditions: at 10 µM
[8] = biological target: G protein-coupled receptor kinase 5 (Homo sapiens) (UniProt P34947); conditions: at 10 µM
[9] = biological target: G protein-coupled receptor kinase 6 (Homo sapiens) (UniProt P43250); conditions: at 10 µM
[10] = biological target: T2, Rhodopsin kinase GRK7 (Homo sapiens) (UniProt Q8WTQ7); conditions: at 1 µM
T2 sequence (whole entry): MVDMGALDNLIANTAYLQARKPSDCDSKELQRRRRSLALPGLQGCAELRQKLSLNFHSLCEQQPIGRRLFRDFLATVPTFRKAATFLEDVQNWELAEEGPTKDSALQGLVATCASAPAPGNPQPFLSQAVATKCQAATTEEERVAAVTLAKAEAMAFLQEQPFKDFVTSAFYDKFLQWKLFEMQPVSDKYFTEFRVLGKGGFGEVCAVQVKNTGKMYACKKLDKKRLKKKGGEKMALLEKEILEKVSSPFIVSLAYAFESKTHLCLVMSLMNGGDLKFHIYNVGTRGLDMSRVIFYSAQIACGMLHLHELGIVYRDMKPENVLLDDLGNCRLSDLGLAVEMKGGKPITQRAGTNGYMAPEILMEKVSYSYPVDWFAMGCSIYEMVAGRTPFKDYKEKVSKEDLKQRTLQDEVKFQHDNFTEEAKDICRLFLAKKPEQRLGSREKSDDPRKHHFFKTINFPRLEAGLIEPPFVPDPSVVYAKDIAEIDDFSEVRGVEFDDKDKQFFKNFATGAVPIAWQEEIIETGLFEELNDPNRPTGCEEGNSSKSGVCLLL

[11] = biological target: T2, Rhodopsin kinase GRK7 (Homo sapiens); conditions: at 10 µM
[12] = biological target: Glycogen synthase kinase-3 alpha (Homo sapiens) (UniProt P49840); conditions: at 1 µM
[13] = biological target: Glycogen synthase kinase-3 alpha (Homo sapiens) (UniProt P49840); conditions: at 10 µM
[14] = biological target: Glycogen synthase kinase-3 beta (Homo sapiens) (UniProt P49841); conditions: at 1 µM
[15] = biological target: Glycogen synthase kinase-3 beta (Homo sapiens) (UniProt P49841); conditions: at 10 µM
[16] = biological target: Homeodomain-interacting protein kinase 1 (Homo sapiens) (UniProt Q86Z02); conditions: at 1 µM
[17] = biological target: Homeodomain-interacting protein kinase 1 (Homo sapiens) (UniProt Q86Z02); conditions: at 10 µM
[18] = biological target: Homeodomain-interacting protein kinase 2 (Homo sapiens) (UniProt Q9H2X6); conditions: at 1 µM
[19] = biological target: Homeodomain-interacting protein kinase 2 (Homo sapiens) (UniProt Q9H2X6); conditions: at 10 µM
[20] = biological target: Homeodomain-interacting protein kinase 3 (Homo sapiens) (UniProt Q9H422); conditions: at 1 µM

Macrophage colony-stimulating factor 1 receptor (Homo sapiens), sequence (P07333 whole entry): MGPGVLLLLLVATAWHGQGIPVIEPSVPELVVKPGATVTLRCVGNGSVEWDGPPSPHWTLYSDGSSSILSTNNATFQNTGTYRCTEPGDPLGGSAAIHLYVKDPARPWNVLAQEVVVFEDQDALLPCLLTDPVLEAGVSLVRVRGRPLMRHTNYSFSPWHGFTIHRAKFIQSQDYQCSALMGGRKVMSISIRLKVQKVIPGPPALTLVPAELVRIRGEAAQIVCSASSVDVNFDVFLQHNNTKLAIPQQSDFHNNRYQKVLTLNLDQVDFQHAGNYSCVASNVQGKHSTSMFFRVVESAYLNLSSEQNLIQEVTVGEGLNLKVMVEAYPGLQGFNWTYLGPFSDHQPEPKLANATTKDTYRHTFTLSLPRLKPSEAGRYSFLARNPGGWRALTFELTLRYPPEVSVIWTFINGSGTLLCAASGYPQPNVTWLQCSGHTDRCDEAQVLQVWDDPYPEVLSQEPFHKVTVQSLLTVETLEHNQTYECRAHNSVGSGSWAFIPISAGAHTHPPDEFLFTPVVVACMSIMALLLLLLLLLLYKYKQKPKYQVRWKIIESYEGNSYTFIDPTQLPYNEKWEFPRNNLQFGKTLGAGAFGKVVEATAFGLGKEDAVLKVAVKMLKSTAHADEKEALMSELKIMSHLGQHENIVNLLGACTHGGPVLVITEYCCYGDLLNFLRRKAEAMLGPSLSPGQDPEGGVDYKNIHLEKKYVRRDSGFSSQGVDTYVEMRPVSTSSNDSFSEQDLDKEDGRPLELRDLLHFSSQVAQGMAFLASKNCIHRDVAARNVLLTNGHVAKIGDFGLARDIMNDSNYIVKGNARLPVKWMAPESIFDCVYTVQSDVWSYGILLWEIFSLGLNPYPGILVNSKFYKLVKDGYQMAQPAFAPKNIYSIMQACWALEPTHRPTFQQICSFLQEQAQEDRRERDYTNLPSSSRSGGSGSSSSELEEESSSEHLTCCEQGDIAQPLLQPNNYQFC
G protein-coupled receptor kinase 5 (Homo sapiens), sequence (P34947 whole entry, looked up): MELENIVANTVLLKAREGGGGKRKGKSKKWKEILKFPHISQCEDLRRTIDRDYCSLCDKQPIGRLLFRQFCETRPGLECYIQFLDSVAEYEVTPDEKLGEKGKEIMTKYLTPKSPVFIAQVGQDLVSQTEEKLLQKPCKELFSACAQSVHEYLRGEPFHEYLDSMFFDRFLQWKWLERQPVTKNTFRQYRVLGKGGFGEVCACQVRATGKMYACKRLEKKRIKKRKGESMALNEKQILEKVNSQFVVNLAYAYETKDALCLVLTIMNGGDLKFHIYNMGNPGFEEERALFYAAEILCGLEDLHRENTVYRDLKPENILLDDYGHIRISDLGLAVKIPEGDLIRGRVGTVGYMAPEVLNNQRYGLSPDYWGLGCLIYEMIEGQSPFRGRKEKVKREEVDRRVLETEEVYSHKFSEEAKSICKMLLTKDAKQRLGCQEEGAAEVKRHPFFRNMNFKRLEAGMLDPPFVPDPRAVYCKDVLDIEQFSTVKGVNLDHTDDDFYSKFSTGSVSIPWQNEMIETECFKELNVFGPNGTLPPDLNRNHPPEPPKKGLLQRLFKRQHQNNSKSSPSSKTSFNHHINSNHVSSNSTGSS
Tyrosine-protein kinase Fyn (Homo sapiens), sequence (P06241 2-537 limits assumed): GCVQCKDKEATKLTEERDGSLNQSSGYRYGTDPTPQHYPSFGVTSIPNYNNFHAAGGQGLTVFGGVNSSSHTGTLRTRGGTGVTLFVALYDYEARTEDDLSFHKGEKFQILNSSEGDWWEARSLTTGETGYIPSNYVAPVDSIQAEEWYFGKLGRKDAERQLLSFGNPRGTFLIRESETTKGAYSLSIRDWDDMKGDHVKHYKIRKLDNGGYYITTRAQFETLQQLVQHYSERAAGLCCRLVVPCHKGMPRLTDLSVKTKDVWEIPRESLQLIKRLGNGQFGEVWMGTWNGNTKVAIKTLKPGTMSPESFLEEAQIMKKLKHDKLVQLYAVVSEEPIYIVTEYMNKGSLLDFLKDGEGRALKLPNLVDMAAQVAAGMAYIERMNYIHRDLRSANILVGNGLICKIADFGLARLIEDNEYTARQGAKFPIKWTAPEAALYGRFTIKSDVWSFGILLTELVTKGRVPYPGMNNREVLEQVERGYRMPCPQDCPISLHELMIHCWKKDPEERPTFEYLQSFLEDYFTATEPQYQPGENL
Homeodomain-interacting protein kinase 1 (Homo sapiens), sequence (Q86Z02 whole entry, looked up): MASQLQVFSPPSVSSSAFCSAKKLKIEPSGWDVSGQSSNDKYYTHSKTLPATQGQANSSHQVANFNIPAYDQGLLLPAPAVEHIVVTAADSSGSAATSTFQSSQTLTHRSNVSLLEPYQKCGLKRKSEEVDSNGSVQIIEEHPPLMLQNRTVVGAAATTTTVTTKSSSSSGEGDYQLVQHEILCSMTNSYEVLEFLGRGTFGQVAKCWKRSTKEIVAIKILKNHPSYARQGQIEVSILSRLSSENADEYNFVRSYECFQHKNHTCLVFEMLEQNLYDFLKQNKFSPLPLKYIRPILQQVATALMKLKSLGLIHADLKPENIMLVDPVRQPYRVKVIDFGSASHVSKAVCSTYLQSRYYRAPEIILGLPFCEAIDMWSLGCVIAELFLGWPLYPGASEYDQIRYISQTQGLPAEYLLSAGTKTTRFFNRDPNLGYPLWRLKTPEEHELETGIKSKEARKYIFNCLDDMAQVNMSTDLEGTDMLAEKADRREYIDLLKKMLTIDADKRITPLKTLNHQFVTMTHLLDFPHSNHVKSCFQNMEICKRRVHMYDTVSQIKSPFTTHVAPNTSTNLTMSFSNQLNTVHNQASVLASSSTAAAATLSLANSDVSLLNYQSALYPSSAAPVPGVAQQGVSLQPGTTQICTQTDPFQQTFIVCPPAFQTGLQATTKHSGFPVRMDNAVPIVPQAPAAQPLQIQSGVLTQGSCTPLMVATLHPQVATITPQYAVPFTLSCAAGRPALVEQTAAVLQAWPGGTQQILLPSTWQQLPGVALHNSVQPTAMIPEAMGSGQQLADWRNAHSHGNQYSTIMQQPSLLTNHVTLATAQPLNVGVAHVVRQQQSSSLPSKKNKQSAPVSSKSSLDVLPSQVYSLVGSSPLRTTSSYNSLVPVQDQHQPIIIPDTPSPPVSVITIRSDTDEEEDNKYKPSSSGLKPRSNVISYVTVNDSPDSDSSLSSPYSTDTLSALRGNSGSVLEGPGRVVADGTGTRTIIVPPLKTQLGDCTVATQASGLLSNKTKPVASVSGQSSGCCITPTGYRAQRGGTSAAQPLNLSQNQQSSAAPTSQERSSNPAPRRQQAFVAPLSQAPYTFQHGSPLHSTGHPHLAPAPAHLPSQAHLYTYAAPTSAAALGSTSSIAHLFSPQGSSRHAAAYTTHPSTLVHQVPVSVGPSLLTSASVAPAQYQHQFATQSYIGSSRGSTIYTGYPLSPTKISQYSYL
Glycogen synthase kinase-3 alpha (Homo sapiens), sequence (P49840 2-483 limits assumed): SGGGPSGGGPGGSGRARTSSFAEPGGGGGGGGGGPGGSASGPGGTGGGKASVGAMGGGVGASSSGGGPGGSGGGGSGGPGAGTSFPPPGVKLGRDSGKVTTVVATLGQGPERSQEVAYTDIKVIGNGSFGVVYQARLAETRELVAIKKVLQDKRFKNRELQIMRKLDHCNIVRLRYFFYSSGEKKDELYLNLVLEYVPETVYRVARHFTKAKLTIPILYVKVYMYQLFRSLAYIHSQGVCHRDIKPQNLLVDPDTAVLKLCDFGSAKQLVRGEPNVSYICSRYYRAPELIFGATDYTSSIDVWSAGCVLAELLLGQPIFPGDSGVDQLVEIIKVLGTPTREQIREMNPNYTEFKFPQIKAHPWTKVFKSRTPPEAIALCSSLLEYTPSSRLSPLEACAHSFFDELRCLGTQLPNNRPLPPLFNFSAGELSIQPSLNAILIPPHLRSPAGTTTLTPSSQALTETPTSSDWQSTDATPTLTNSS
Homeodomain-interacting protein kinase 2 (Homo sapiens), sequence (Q9H2X6 whole entry, looked up): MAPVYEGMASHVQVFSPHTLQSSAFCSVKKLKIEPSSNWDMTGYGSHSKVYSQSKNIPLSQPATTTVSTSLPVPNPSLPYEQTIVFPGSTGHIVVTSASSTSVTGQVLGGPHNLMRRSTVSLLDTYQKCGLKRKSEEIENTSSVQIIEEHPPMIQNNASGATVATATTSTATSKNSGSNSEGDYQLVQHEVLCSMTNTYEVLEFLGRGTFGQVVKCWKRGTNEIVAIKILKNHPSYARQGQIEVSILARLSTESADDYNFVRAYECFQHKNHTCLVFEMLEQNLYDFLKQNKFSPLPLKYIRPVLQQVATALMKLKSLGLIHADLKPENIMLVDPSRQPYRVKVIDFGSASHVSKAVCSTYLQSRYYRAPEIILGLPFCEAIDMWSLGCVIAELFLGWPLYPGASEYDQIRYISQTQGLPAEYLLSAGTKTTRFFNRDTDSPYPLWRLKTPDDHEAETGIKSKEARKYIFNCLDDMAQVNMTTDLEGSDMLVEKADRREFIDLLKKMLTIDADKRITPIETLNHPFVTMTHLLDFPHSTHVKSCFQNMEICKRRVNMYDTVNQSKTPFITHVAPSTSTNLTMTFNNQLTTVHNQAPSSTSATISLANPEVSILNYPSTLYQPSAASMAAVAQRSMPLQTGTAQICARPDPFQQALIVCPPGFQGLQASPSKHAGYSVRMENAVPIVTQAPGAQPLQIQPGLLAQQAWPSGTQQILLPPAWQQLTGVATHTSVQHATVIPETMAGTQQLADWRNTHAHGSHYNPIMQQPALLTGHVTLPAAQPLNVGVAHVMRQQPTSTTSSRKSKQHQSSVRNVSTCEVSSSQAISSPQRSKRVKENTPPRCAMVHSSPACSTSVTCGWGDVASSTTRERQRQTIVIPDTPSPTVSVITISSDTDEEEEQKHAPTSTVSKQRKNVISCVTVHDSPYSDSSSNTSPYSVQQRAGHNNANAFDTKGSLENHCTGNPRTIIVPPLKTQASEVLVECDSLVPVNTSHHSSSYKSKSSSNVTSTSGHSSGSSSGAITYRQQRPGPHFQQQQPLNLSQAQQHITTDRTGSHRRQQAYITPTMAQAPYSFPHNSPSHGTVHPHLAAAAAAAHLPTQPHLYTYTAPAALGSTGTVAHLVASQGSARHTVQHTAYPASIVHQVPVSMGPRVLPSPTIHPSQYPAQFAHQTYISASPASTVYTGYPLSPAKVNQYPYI

Row | SMILES | residual activity [1] [%] | residual activity [2] [%] | residual activity [3] [%] | residual activity [4] [%] | residual activity [5] [%] | residual activity [6] [%] | residual activity [7] [%] | residual activity [8] [%] | residual activity [9] [%] | residual activity [10] [%] | residual activity [11] [%] | residual activity [12] [%] | residual activity [13] [%] | residual activity [14] [%] | residual activity [15] [%] | residual activity [16] [%] | residual activity [17] [%] | residual activity [18] [%] | residual activity [19] [%] | residual activity [20] [%]
1 | COc1ccc(S(=O)(=O)N(CCO)c2ccccc2CN(C)C/C=C/c2ccc(Cl)cc2)cc1 | 93 | 78 | 64 | 73 | 37 | 85 | 81 | 87 | 86 | 99 | 85 | 100 | 103 | 123 | 121 | 112 | 93 | 103 | 94 | 103
2 | CC(C)n1cnc2/c(=N/c3cccc(Cl)c3)nc(NCCO)[nH]c21 | 5 | 83 | 39 | 21 | 3 | 35 | 19 | 61 | 53 | 76 | 20 | 98 | 69 | 122 | 88 | 98 | 73 | 89 | 56 | –
3 | CNc1cc2c(Nc3cccc(Br)c3)ncnc2cn1 | 38 | 88 | 59 | 57 | 16 | 81 | 34 | 100 | 90 | 93 | 81 | 123 | 91 | 106 | 117 | 103 | 101 | 108 | 97 | 100
4 | Cc1nc(-c2ccccc2)c(-c2ccncc2)o1 | 0 | 90 | 86 | 90 | 69 | 91 | 77 | 107 | 97 | 105 | 103 | 92 | 85 | 111 | 78 | 107 | 102 | 94 | 77 | 97
5 | CC(C)n1cnc2c(NCc3ccccc3)nc(NCCCO)nc21 | 68 | 101 | 77 | 93 | 1 | 87 | 75 | 93 | 87 | 94 | 74 | 105 | 101 | 134 | 114 | 111 | 92 | 100 | 90 | 96
6 | COc1ccc(OC)c2c(=S)c3ccccc3[nH]c12 | 60 | 84 | 62 | 83 | 90 | 90 | 80 | 97 | 80 | 84 | 83 | 100 | 85 | 118 | 94 | 105 | 67 | 98 | 53 | 99
7 | Oc1c2ccccc2c2c3c(cccc13)N=N2 | 0 | 36 | 9 | 60 | 47 | 16 | 2 | 63 | 81 | 71 | 27 | 54 | 40 | 74 | 58 | 93 | 62 | 55 | 15 | 73
8 | CC(=O)O/N=C1\C(=C2\C(=O)Nc3cc(Br)ccc32)Nc2ccccc21 | 1 | 33 | 16 | 1 | 0 | 67 | 23 | 94 | 88 | 106 | 87 | 4 | 0 | 14 | 2 | 95 | 85 | 84 | 43 | 93
9 | Nc1nc(Nc2ccc(S(N)(=O)=O)cc2)nn1C(=S)Nc1c(F)cccc1F | -1 | 5 | 0 | 6 | -1 | 1 | -1 | 30 | – | – | – | 3 | 2 | 4 | 0 | 30 | 47 | 12 | 0 | 25
10 | N#CC(C#N)=C(N)/C(C#N)=C/c1ccc(O)cc1 | 95 | 79 | 86 | – | 91 | 84 | 61 | – | 95 | 98 | 91 | – | – | 83 | 88 | 97 | 99 | 91 | 78 | –
11 | COc1cccc(-c2cc(=O)c3ccccc3o2)c1N | 80 | 114 | 88 | 93 | 39 | 91 | 82 | 102 | 96 | 96 | 97 | – | 77 | 106 | 103 | 112 | 92 | 109 | 95 | 99
12 | COc1ccc(C(=O)Nc2sc3c(c2C(N)=O)CCCC3)cc1OC | 12 | 39 | 43 | 79 | 95 | 81 | 81 | 93 | 84 | 92 | 81 | 121 | 105 | 81 | 99 | 99 | 105 | 99 | 96 | 94
13 | Nc1n[nH]c2nnc(-c3c(-c4ccccc4)nn4ccccc34)cc12 | 23 | 67 | 28 | 71 | 52 | 67 | 24 | 99 | 89 | 83 | 81 | 77 | 30 | 89 | 49 | 105 | 95 | 103 | 95 | 97
14 | Cn1nc2c3c(cccc31)C(=O)c1ccccc1-2 | 16 | 72 | 51 | 65 | 3 | 60 | 19 | 98 | – | 92 | 81 | 86 | 74 | 108 | 107 | 105 | 96 | 79 | 36 | 90
